Source: the supplement of paper PMC8728848
Many of the other results were omitted from the sample, so the strongest signals are more common in it than they were.

How the values were obtained:
Assay in all cases: glycan array binding signal (z-score within array); higher = stronger binding
Conditions in all cases: glycan notation: IUPAC condensed, linker removed
[1] = biological target: Fuc(a1-2)Gal(b1-3)[Fuc(a1-4)]GlcNAc(b1-3)[Fuc(a1-3)[Gal(b1-4)]GlcNAc(b1-6)]Gal(b1-4)Glc
Summary of the method: (§1)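 Glycan array binding is given as a within-array Z-score, which can be read as non-binding when negative. The arrays, 3228 of them, came from the Consortium for Functional Glycomics database and were retained only where the protein sequence was available. Z-scores were averaged across arrays of the same protein sequence at different concentrations or buffers and across linkers.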

[2] = biological target: Fuc(a1-2)Gal(b1-4)Glc6S
Summary of the method: as §1

[3] = biological target: Fuc(a1-2)Gal(b1-4)GlcNAc(b1-3)[Fuc(a1-3)[Gal(b1-4)]GlcNAc(b1-6)]Gal(b1-4)Glc
Summary of the method: as §1

[4] = biological target: Fuc(a1-2)Gal6S(b1-3)GlcNAc6S
Summary of the method: as §1

[5] = biological target: Fuc(a1-2)Gal6S(b1-4)Glc
Summary of the method: as §1

[6] = biological target: Fuc(a1-2)[Gal(a1-3)]Gal(b1-3)GlcNAc(b1-3)GalNAc
Summary of the method: as §1

[7] = biological target: Fuc(a1-2)[Gal(a1-3)]Gal(b1-4)GlcNAc(b1-3)GalNAc
Summary of the method: as §1

[8] = biological target: Fuc(a1-2)[Gal(a1-3)]Gal(b1-4)GlcNAc(b1-3)[Fuc(a1-2)[Gal(a1-3)]Gal(b1-4)GlcNAc(b1-6)]GalNAc
Summary of the method: as §1

[9] = biological target: Fuc(a1-2)[GalNAc(a1-3)]Gal(b1-4)Glc
Summary of the method: as §1

[10] = biological target: Fuc(a1-3)[Gal(b1-4)]Glc6S
Summary of the method: as §1

[11] = biological target: Fuc(a1-3)[Gal(b1-4)]GlcNAc(b1-3)GalNAc
Summary of the method: as §1

[12] = biological target: Fuc(a1-3)[Gal3S(b1-4)]Glc
Summary of the method: as §1

[13] = biological target: Fuc(a1-4)GlcNAc
Summary of the method: as §1

[14] = biological target: Gal(a1-3)Gal(b1-4)GlcNAc(b1-6)GalNAc
Summary of the method: as §1

[15] = biological target: Gal(b1-3)GlcNAc(b1-2)Man(a1-3)[GlcNAc(b1-4)][Gal(b1-3)GlcNAc(b1-2)Man(a1-6)]Man(b1-4)GlcNAc(b1-4)GlcNAc
Summary of the method: as §1

[16] = biological target: Gal(b1-3)GlcNAc(b1-3)Gal(b1-4)[Fuc(a1-3)]GlcNAc(b1-6)[Gal(b1-3)GlcNAc(b1-3)]Gal(b1-4)Glc
Summary of the method: as §1

[17] = biological target: Gal(b1-3)GlcNAc(b1-6)GalNAc
Summary of the method: as §1

[18] = biological target: Gal(b1-3)[Fuc(a1-4)]GlcNAc(b1-2)Man
Summary of the method: as §1

[19] = biological target: Gal(b1-4)GlcNAc(b1-2)Man
Summary of the method: as §1

[20] = biological target: Gal(b1-4)GlcNAc(b1-2)Man(a1-3)[Gal(b1-4)GlcNAc(b1-2)Man(a1-6)]Man(b1-4)GlcNAc(b1-4)GlcNAc
Summary of the method: as §1

[21] = biological target: Gal(b1-4)GlcNAc(b1-2)Man(a1-3)[Gal(b1-4)GlcNAc(b1-2)Man(a1-6)][GlcNAc(b1-4)]Man(b1-4)GlcNAc(b1-4)[Fuc(a1-6)]GlcNAc
Summary of the method: as §1

[22] = biological target: Gal(b1-4)GlcNAc(b1-2)Man(a1-3)[GlcNAc(b1-4)][Gal(b1-4)GlcNAc(b1-2)Man(a1-6)]Man(b1-4)GlcNAc(b1-4)GlcNAc
Summary of the method: as §1

[23] = biological target: Gal(b1-4)GlcNAc(b1-2)[Gal(b1-4)GlcNAc(b1-4)]Man(a1-3)[GlcNAc(b1-4)][Gal(b1-4)GlcNAc(b1-2)[Gal(b1-4)GlcNAc(b1-6)]Man(a1-6)]Man(b1-4)GlcNAc(b1-4)GlcNAc
Summary of the method: as §1

[24] = biological target: Gal(b1-4)GlcNAc(b1-2)[Gal(b1-4)GlcNAc(b1-6)]Man(a1-6)[GlcNAc(b1-4)][Gal(b1-4)GlcNAc(b1-2)[Gal(b1-4)GlcNAc(b1-4)]Man(a1-3)]Man(b1-4)GlcNAc(b1-4)[Fuc(a1-6)]GlcNAc
Summary of the method: as §1

[25] = biological target: Gal(b1-4)GlcNAc(b1-3)Gal(b1-4)GlcNAc(b1-3)Gal(b1-4)GlcNAc(b1-2)[Gal(b1-4)GlcNAc(b1-3)Gal(b1-4)GlcNAc(b1-3)Gal(b1-4)GlcNAc(b1-6)]Man(a1-6)[Gal(b1-4)GlcNAc(b1-3)Gal(b1-4)GlcNAc(b1-3)Gal(b1-4)GlcNAc(b1-2)Man(a1-3)]Man(b1-4)GlcNAc(b1-4)[Fuc(a1-6)]GlcNAc
Summary of the method: as §1

[26] = biological target: Gal(b1-4)GlcNAc(b1-3)Gal(b1-4)GlcNAc(b1-6)[Gal(b1-3)]GalNAc
Summary of the method: as §1

[27] = biological target: Gal(b1-4)GlcNAc(b1-3)[Fuc(a1-3)GlcNAc(b1-6)]Gal(b1-4)Glc
Summary of the method: as §1

B1: HBHA-Rv (Mycobacterium tuberculosum), P0A5P6 (protein)
chain: MAENSNIDDIKAPLLAALGAADLALATVNELITNLRERAEETRTDTRSRVEESRARLTKLQEDLPEQLTELREKFTAEELRKAAEGYLEAATSRYNELVERGEAALERLRSQQSFEEVSARAEGYVDQAVELTQEALGTVASQTRAVGERAAKLVGIELPKKAAPAKKAAPAKKAAPAKKAAAKKAPAKKAAAKKVTQK
[1]
  glycan array binding signal (z-score): -0.277
[2]
  glycan array binding signal (z-score): -0.121
[3]
  glycan array binding signal (z-score): -0.392
[4]
  glycan array binding signal (z-score): 4.34
[5]
  glycan array binding signal (z-score): 0.069
[6]
  glycan array binding signal (z-score): -0.259
[7]
  glycan array binding signal (z-score): -0.204
[8]
  glycan array binding signal (z-score): 2.82
[9]
  glycan array binding signal (z-score): 0.064
[10]
  glycan array binding signal (z-score): -0.398
[11]
  glycan array binding signal (z-score): -0.275
[12]
  glycan array binding signal (z-score): -0.017
[13]
  glycan array binding signal (z-score): 20
[14]
  glycan array binding signal (z-score): 0.154
[15]
  glycan array binding signal (z-score): 0.595
[16]
  glycan array binding signal (z-score): -0.453
[17]
  glycan array binding signal (z-score): -0.248
[18]
  glycan array binding signal (z-score): 1.28
[19]
  glycan array binding signal (z-score): 1.37
[20]
  glycan array binding signal (z-score): 0.061
[21]
  glycan array binding signal (z-score): -0.352
[22]
  glycan array binding signal (z-score): -0.309
[23]
  glycan array binding signal (z-score): -0.455
[24]
  glycan array binding signal (z-score): -0.428
[25]
  glycan array binding signal (z-score): -0.41
[26]
  glycan array binding signal (z-score): -0.399
[27]
  glycan array binding signal (z-score): -0.398
